# PubChem BioAssay AID1159580 (chemical genetic matrix, 2015)
# Out of some 5,500 compounds screened, about 2,000 (36%) were called active. Not shown: some 18% with an inconclusive outcome. Some of the results follow. Values without a mark were called inactive. No stated cut-off is given here; in the data, active means normalized growth mostly below about 0.91 (no sharp cut-off); inconclusive means no clear call, values can overlap the other calls; inactive means mostly above about 0.92.
# Test: chemical genetic growth profiling, strain panel (AID 1159580);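 further: tested at 20 µM; growth read once vehicle control cultures reached saturation at 30 °C; 1 = growth at the plate median or of vehicle wells; lower values mean less growth of the strain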
# Conditions: growth OD
structure (smiles),measurement,setting,value
COc1c(C(=O)O)ccc2c1CCC(C)(C)O2,normalized growth,"S. cerevisiae deletion strains, locus YBR021W, strain FUR4, active compounds read low",1.03
same,normalized growth,"S. cerevisiae deletion strains, locus YBR229C, strain ROT2, active compounds read low",1.02
same,normalized growth,"S. cerevisiae deletion strains, locus YCL029C, strain bik1, active compounds read low",1.01
same,normalized growth,"S. cerevisiae deletion strains, locus YDL035C, strain GPR1, active compounds read low",1.09
same,normalized growth,"S. cerevisiae deletion strains, locus YDL074C, strain BRE1, active compounds read low",1.13
same,normalized growth,"S. cerevisiae deletion strains, locus YDL101C, strain DUN1, active compounds read low",1.02
same,normalized growth,"S. cerevisiae deletion strains, locus YDL134C, strain PPH21, active compounds read low",1.07
same,normalized growth,"S. cerevisiae deletion strains, locus YDL185W, strain tfp1, active compounds read low",0.976
same,normalized growth,"S. cerevisiae deletion strains, locus YDL192W, strain arf1, active compounds read low",1.03
same,normalized growth,"S. cerevisiae deletion strains, locus YDR101C, strain arx1, active compounds read low",0.999
same,normalized growth,"S. cerevisiae deletion strains, locus YDR150W, strain NUM1, active compounds read low",1.04
same,normalized growth,"S. cerevisiae deletion strains, locus YDR162C, strain NBP2, active compounds read low",1.05
same,normalized growth,"S. cerevisiae deletion strains, locus YDR318W, strain mcm21, active compounds read low",0.987
same,normalized growth,"S. cerevisiae deletion strains, locus YDR388W, active compounds read low",0.987
same,normalized growth,"S. cerevisiae deletion strains, locus YDR502C, strain sam2, active compounds read low",0.981
same,normalized growth,"S. cerevisiae deletion strains, locus YEL061C, strain CIN8, active compounds read low",1.03
same,normalized growth,"S. cerevisiae deletion strains, locus YER110C, active compounds read low",0.997
same,normalized growth,"S. cerevisiae deletion strains, locus YER155C, strain BEM2, active compounds read low",0.984
same,normalized growth,"S. cerevisiae deletion strains, locus YER167W, strain BCK2, active compounds read low",1.01
same,normalized growth,"S. cerevisiae deletion strains, locus YGL078C, strain dbp3, active compounds read low",0.964
same,normalized growth,"S. cerevisiae deletion strains, locus YGL086W, strain mad1, active compounds read low",1
same,normalized growth,"S. cerevisiae deletion strains, locus YGL248W, strain PDE1, active compounds read low",1.06
same,normalized growth,"S. cerevisiae deletion strains, locus YGR078C, strain PAC10, active compounds read low",1.06
same,normalized growth,"S. cerevisiae deletion strains, locus YGR135W, strain pre9, active compounds read low",0.994
same,normalized growth,"S. cerevisiae deletion strains, locus YGR229C, strain SMI1, active compounds read low",1.2 [resistant] (active)
same,normalized growth,"S. cerevisiae deletion strains, locus YGR252W, strain gcn5, active compounds read low",1.06
same,normalized growth,"S. cerevisiae deletion strains, locus YHR030C, strain SLT2, active compounds read low",1.02
same,normalized growth,"S. cerevisiae deletion strains, locus YHR079C, strain IRE1 (second series), active compounds read low",0.982
same,normalized growth,"S. cerevisiae deletion strains, locus YHR094C, strain hxt1, active compounds read low",0.987
same,normalized growth,"S. cerevisiae deletion strains, locus YHR129C, strain ARP1, active compounds read low",1.02
same,normalized growth,"S. cerevisiae deletion strains, locus YHR200W, strain rpn10, active compounds read low",1
same,normalized growth,"S. cerevisiae deletion strains, locus YIL066C, strain RNR3, active compounds read low",1.04
same,normalized growth,"S. cerevisiae deletion strains, locus YIL073C, strain SPO22, active compounds read low",1.12
same,normalized growth,"S. cerevisiae deletion strains, locus YIL125W, strain kgd1, active compounds read low",0.957
same,normalized growth,"S. cerevisiae deletion strains, locus YIR030C, strain dcg1, active compounds read low",0.982
same,normalized growth,"S. cerevisiae deletion strains, locus YJL095W, strain BCK1, active compounds read low",1.1
same,normalized growth,"S. cerevisiae deletion strains, locus YJL134W, strain LCB3, active compounds read low",1.01
same,normalized growth,"S. cerevisiae deletion strains, locus YJL168C, strain set2, active compounds read low",0.988
same,normalized growth,"S. cerevisiae deletion strains, locus YJL187C, strain SWE1 (second series), active compounds read low",1.03
same,normalized growth,"S. cerevisiae deletion strains, locus YKL009W, strain mrt4, active compounds read low",0.995
same,normalized growth,"S. cerevisiae deletion strains, locus YKL068W, active compounds read low",0.922 (active)
same,normalized growth,"S. cerevisiae deletion strains, locus YKL085W, strain MDH1 (second series), active compounds read low",0.955
same,normalized growth,"S. cerevisiae deletion strains, locus YKL085W, strain MDH1, active compounds read low",0.955
same,normalized growth,"S. cerevisiae deletion strains, locus YKL190W, strain CNB1, active compounds read low",1.02
same,normalized growth,"S. cerevisiae deletion strains, locus YKR001C, strain vps1, active compounds read low",1.04
same,normalized growth,"S. cerevisiae deletion strains, locus YLR039C, strain RIC1, active compounds read low",1.19
same,normalized growth,"S. cerevisiae deletion strains, locus YLR058C, strain SHM2, active compounds read low",1.04
same,normalized growth,"S. cerevisiae deletion strains, locus YLR102C, strain apc9, active compounds read low",0.986
same,normalized growth,"S. cerevisiae deletion strains, locus YLR262C, strain YPT6, active compounds read low",1.22
same,normalized growth,"S. cerevisiae deletion strains, locus YLR268W, strain sec22, active compounds read low",0.989
same,normalized growth,"S. cerevisiae deletion strains, locus YLR330W, strain CHS5, active compounds read low",1.03
same,normalized growth,"S. cerevisiae deletion strains, locus YLR342W, strain FKS1 (second series), active compounds read low",1.07
same,normalized growth,"S. cerevisiae deletion strains, locus YLR371W, strain rom2, active compounds read low",1.01
same,normalized growth,"S. cerevisiae deletion strains, locus YLR418C, strain cdc73, active compounds read low",1.07
same,normalized growth,"S. cerevisiae deletion strains, locus YML016C, strain PPZ1, active compounds read low",1.02
same,normalized growth,"S. cerevisiae deletion strains, locus YML032C, strain rad52, active compounds read low",0.991
same,normalized growth,"S. cerevisiae deletion strains, locus YML124C, strain tub3, active compounds read low",0.975
same,normalized growth,"S. cerevisiae deletion strains, locus YMR078C, strain ctf18, active compounds read low",0.983
same,normalized growth,"S. cerevisiae deletion strains, locus YMR223W, strain ubp8, active compounds read low",1
same,normalized growth,"S. cerevisiae deletion strains, locus YMR263W, strain SAP30, active compounds read low",1.01
same,normalized growth,"S. cerevisiae deletion strains, locus YMR307W, strain GAS1, active compounds read low",1.03
same,normalized growth,"S. cerevisiae deletion strains, locus YNL067W, strain RPL9B, active compounds read low",0.992
same,normalized growth,"S. cerevisiae deletion strains, locus YNL233W, strain BNI4, active compounds read low",1.08
same,normalized growth,"S. cerevisiae deletion strains, locus YNL250W, strain rad50, active compounds read low",0.956
same,normalized growth,"S. cerevisiae deletion strains, locus YNL271C, strain bni1, active compounds read low",0.995
same,normalized growth,"S. cerevisiae deletion strains, locus YNL298W, strain CLA4, active compounds read low",0.993
same,normalized growth,"S. cerevisiae deletion strains, locus YNL307C, strain MCK1, active compounds read low",0.989
same,normalized growth,"S. cerevisiae deletion strains, locus YNL322C, strain KRE1, active compounds read low",1.02
same,normalized growth,"S. cerevisiae deletion strains, locus YNR052C, strain pop2, active compounds read low",0.981
same,normalized growth,"S. cerevisiae deletion strains, locus YOL006C, strain TOP1, active compounds read low",1.43
same,normalized growth,"S. cerevisiae deletion strains, locus YOL012C, strain htz1",0.918
same,normalized growth,"S. cerevisiae deletion strains, locus YOL147C, strain pex11, active compounds read low",0.98
same,normalized growth,"S. cerevisiae deletion strains, locus YOR061W, strain CKA2, active compounds read low",1.02
same,normalized growth,"S. cerevisiae deletion strains, locus YOR069W, strain VPS5, active compounds read low",1.01
same,normalized growth,"S. cerevisiae deletion strains, locus YOR136W, strain idh2, active compounds read low",0.993
same,normalized growth,"S. cerevisiae deletion strains, locus YOR144C, strain elg1, active compounds read low",0.981
same,normalized growth,"S. cerevisiae deletion strains, locus YOR184W, strain ser1, active compounds read low",1.04
same,normalized growth,"S. cerevisiae deletion strains, locus YOR316C, strain cot1, active compounds read low",0.977
same,normalized growth,"S. cerevisiae deletion strains, locus YPL241C, strain CIN2, active compounds read low",1.02
same,normalized growth,"S. cerevisiae deletion strains, locus YPR119W, strain clb2, active compounds read low",0.983
same,normalized growth,"S. cerevisiae deletion strains, locus YPR141C, strain kar3, active compounds read low",0.942
same,normalized growth,"S. cerevisiae deletion strains, locus YPR163C, strain tif3, active compounds read low",0.986
same,normalized growth,"S. cerevisiae deletion strains, locus YPR167C, strain met16, active compounds read low",0.98
same,normalized growth,"S. cerevisiae deletion strains, strain wtn01, active compounds read low",1.01
same,normalized growth,"S. cerevisiae strains, strain wild type, active compounds read low",1.06
